# Measured values: PubChem BioAssay AID1159580 (chemical genetic matrix, 2015)
# The whole screen tested about 5,500 compounds, of which about 2,000 (36%) were called active. Another 18% or so got no clear call; they are omitted. Some of the results follow. A number with no mark means an inactive call. Cut-off read from the data, not from the text of the source: active = normalized growth mostly below about 0.91 (no sharp cut-off); inconclusive = no clear call, values can overlap the other calls; inactive = mostly above about 0.92.
# Assay: chemical genetic growth profiling, strain panel (AID 1159580);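 note: tested at 20 µM; growth read once vehicle control cultures reached saturation at 30 °C; 1 = growth at the plate median or of vehicle wells; lower values mean less growth of the strain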
# Details: S. cerevisiae deletion strains, growth OD
# [1] = locus YAL040C, strain CLN3, hits give low values
# [2] = locus YCL061C, strain MRC1 (second series), hits give low values
# [3] = locus YDR363W, strain ESC2, hits give low values
# [4] = locus YER002W, strain NOP16, hits give low values
# [5] = locus YJR075W, strain HOC1, hits give low values
# [6] = locus YMR263W, strain SAP30, hits give low values
# [7] = locus YMR307W, strain GAS1, hits give low values
# [8] = locus YNL128W, strain TEP1, hits give low values
# [9] = locus YNL175C, strain NOP13, hits give low values
# [10] = locus YNL197C, strain WHI3, hits give low values
# [11] = locus YNL224C, strain SQS1, hits give low values
# [12] = locus YOR083W, strain WHI5 (second series), hits give low values
# [13] = locus YAL013W, strain DEP1, hits give low values
# [14] = locus YGR078C, strain PAC10, hits give low values
# [15] = locus YPL241C, strain CIN2, hits give low values
structure (smiles),measurement,setting,value
S=C(NC1CCCCC1)N1CCC(c2cnc[nH]2)CC1,normalized growth,[1],1.01
same,normalized growth,[2],0.998
same,normalized growth,[3],1.01
same,normalized growth,[4],0.994
same,normalized growth,[5],1
same,normalized growth,[6],1.01
same,normalized growth,[7],0.996
same,normalized growth,[8],0.984
same,normalized growth,[9],1
same,normalized growth,[10],0.974
same,normalized growth,[11],0.986
same,normalized growth,[12],1.02
same,normalized growth,"locus YPL055C, strain LGE1, hits give low values",0.993
CC(COc1ccc(/C=C/c2ccccc2)cc1)[N+](C)(C)C (stereo not drawn),normalized growth,[13],0.942
same,normalized growth,[1],1.02
same,normalized growth,[2],0.982
same,normalized growth,"locus YDR150W, strain NUM1, hits give low values",0.926 (active)
same,normalized growth,[3],0.914
same,normalized growth,[4],0.989
same,normalized growth,[14],0.99
same,normalized growth,[5],0.878 (active)
same,normalized growth,[6],1.01
same,normalized growth,[7],0.994
same,normalized growth,[8],1.03
same,normalized growth,[9],0.999
same,normalized growth,[10],0.996
same,normalized growth,[11],1.12 [resistant] (active)
same,normalized growth,[12],0.816 (active)
same,normalized growth,[15],0.98
Cc1cccc(/C=C/c2ccccc2)n1,normalized growth,[13],1
same,normalized growth,[1],0.984
same,normalized growth,[2],1.01
same,normalized growth,[3],1.04
same,normalized growth,[4],0.975
same,normalized growth,[14],1.01
same,normalized growth,[7],0.995
same,normalized growth,"locus YNL153C, strain GIM3, hits give low values",0.93
same,normalized growth,[9],0.963
same,normalized growth,[10],0.986
same,normalized growth,[11],0.989
same,normalized growth,[12],0.923
same,normalized growth,[15],1.02
OC(COc1ccc(F)cc1)(c1ccccc1)c1ccccc1,normalized growth,"locus YAR019C, strain CDC15, hits give low values",0.955
same,normalized growth,"locus YBL105C, strain PKC1, hits give low values",0.953
same,normalized growth,"locus YBR135W, strain CKS1, hits give low values",0.965
same,normalized growth,"locus YBR136W, strain MEC1, hits give low values",0.968
same,normalized growth,"locus YBR160W, strain CDC28, hits give low values",0.951
same,normalized growth,"locus YDL017W, strain CDC7, hits give low values",0.955
same,normalized growth,"locus YDL028C, strain MPS1, hits give low values",0.977
same,normalized growth,"locus YDL101C, strain DUN1, hits give low values",0.939
same,normalized growth,"locus YDL108W, strain KIN28, hits give low values",0.982
same,normalized growth,"locus YDL132W, strain cdc53, hits give low values",0.955
same,normalized growth,"locus YDL214C, strain PRR2, hits give low values",0.964
same,normalized growth,"locus YDR052C, strain DBF4, hits give low values",0.965
same,normalized growth,"locus YDR054C, strain cdc34, hits give low values",0.949
same,normalized growth,"locus YDR226W, strain ADK1, hits give low values",0.955
same,normalized growth,"locus YDR477W, strain SNF1, hits give low values",0.985
same,normalized growth,"locus YER123W, strain YCK3, hits give low values",0.969
same,normalized growth,"locus YER133W, strain GLC7, hits give low values",0.993
same,normalized growth,"locus YFL009W, strain cdc4, hits give low values",0.954
same,normalized growth,"locus YFL029C, strain CAK1, hits give low values",0.957
same,normalized growth,"locus YFR003C, strain YPI1, hits give low values",0.961
same,normalized growth,"locus YFR019W, strain FAB1, hits give low values",0.974
same,normalized growth,"locus YFR028C, strain CDC14, hits give low values",0.964
same,normalized growth,"locus YGR040W, strain KSS1, hits give low values",0.998
same,normalized growth,"locus YGR052W, strain FMP48, hits give low values",1.1
same,normalized growth,"locus YGR092W, strain DBF2, hits give low values",0.939
same,normalized growth,"locus YHR030C, strain SLT2, hits give low values",1.14
same,normalized growth,"locus YHR079C, strain IRE1, hits give low values",1.09
same,normalized growth,"locus YHR082C, strain KSP1, hits give low values",1.1
same,normalized growth,"locus YHR205W, strain SCH9, hits give low values",0.977
same,normalized growth,"locus YIL147C, strain SLN1, hits give low values",0.966
same,normalized growth,"locus YJL095W, strain BCK1, hits give low values",1.1
same,normalized growth,"locus YJL128C, strain PBS2, hits give low values",0.913
same,normalized growth,"locus YJL157C, strain FAR1, hits give low values",0.968
same,normalized growth,"locus YJR016C, strain ILV3, hits give low values",0.959
same,normalized growth,"locus YJR066W, strain TOR1 (second series), hits give low values",1.01
same,normalized growth,"locus YJR066W, strain TOR1, hits give low values",1.15
same,normalized growth,"locus YKL048C, strain ELM1, hits give low values",0.95
same,normalized growth,"locus YKL067W, strain YNK1, hits give low values",0.961
same,normalized growth,"locus YKL101W, strain HSL1, hits give low values",0.962
same,normalized growth,"locus YKL193C, strain SDS22, hits give low values",0.959
same,normalized growth,"locus YKL203C, strain TOR2, hits give low values",1.07
same,normalized growth,"locus YLR113W, strain HOG1, hits give low values",0.971
same,normalized growth,"locus YLR133W, strain CKI1, hits give low values",0.955
same,normalized growth,"locus YLR403W, strain SFP1, hits give low values",0.983
same,normalized growth,"locus YML070W, strain DAK1, hits give low values",0.973
same,normalized growth,"locus YMR001C, strain CDC5, hits give low values",0.954
same,normalized growth,"locus YMR205C, strain PFK2 (second series), hits give low values",0.968
same,normalized growth,"locus YMR277W, strain FCP1, hits give low values",0.961
same,normalized growth,"locus YNL006W, strain LST8, hits give low values",0.97
same,normalized growth,"locus YNL020C, strain ARK1, hits give low values",0.959
same,normalized growth,"locus YNL161W, strain CBK1, hits give low values",0.958
same,normalized growth,"locus YNL183C, strain NPR1, hits give low values",1.12
same,normalized growth,"locus YNL207W, strain RIO2, hits give low values",0.971
same,normalized growth,"locus YNL222W, strain SSU72, hits give low values",0.962
same,normalized growth,"locus YNL307C, strain MCK1 (second series), hits give low values",0.961
same,normalized growth,"locus YOL078W, strain AVO1, hits give low values",0.967
same,normalized growth,"locus YOL136C, strain PFK27, hits give low values",0.98
same,normalized growth,"locus YOR061W, strain CKA2, hits give low values",0.969
same,normalized growth,"locus YOR119C, strain RIO1, hits give low values",1.02
same,normalized growth,"locus YOR231W, strain MKK1, hits give low values",1.06
same,normalized growth,"locus YOR329C, strain SCD5, hits give low values",0.956
same,normalized growth,"locus YPL031C, strain PHO85, hits give low values",0.985
same,normalized growth,"locus YPL153C, strain RAD53, hits give low values",1
same,normalized growth,"locus YPL204W, strain HRR25, hits give low values",0.991
same,normalized growth,"locus YPL209C, strain IPL1, hits give low values",0.956
same,normalized growth,"locus YPL256C, strain CLN2, hits give low values",1.02
same,normalized growth,"locus YPR025C, strain CCL1, hits give low values",0.954
same,normalized growth,"locus YPR106W, strain ISR1, hits give low values",0.954
same,normalized growth,"locus YPR111W, strain DBF20, hits give low values",0.949
same,normalized growth,"strain NNK1, hits give low values",0.956
same,normalized growth,"strain TSCII, hits give low values",0.957
